Assay outcomes (PubChem)
An excerpt weighted towards active compounds, which were near 22% of everything screened.
CYP2C19 activ: human CYP2C19 activators, primary screen, biochemical, luminescence; activation factor at 5 µM; Cytochrome P450 2C19 (Homo sapiens), P33261; 96,000 tested, under 10 active; recombinant CYP2C19, luciferin-H EGE luminescence; stronger effect = higher value; 0 = fully inhibited enzyme, 1 = untreated enzyme;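 active = activation factor of at least 2 at 5 µM in the primary screen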;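 note: 0 = wells with 2.5 mM tranylcypromine and 1 = vehicle-only wells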
CYP2C19 inh: blockers of cytochrome P450 2C19 activity – biochemical, luminescence, ADME assay, primary screen; P33261; CYP2C19 Supersomes, luciferin-H EGE luminescence, 30 min; inhibition, % at 5 µM; 96,000 tested, 21% active;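 active = CYP2C19 inhibition above a set limit at 5 µM in the primary screen, cut at about 50% in these data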;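 note: plate controls were negative control wells for no effect and 2.5 mM tranylcypromine positive control for full effect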
CYP2C9 inh: blockers of cytochrome P450 2C9 activity – biochemical, luminescence, ADME assay, primary screen; P11712; CYP2C9 Supersomes, luciferin-H conversion; AID 777, 2007; inhibition, % at 5 µM; 96,000 tested, 20% active;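 active = blocking of liver enzyme CYP2C9 beyond about 50% at 5 µM, limit read from the data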
Target sequence (P11712 whole entry, looked up): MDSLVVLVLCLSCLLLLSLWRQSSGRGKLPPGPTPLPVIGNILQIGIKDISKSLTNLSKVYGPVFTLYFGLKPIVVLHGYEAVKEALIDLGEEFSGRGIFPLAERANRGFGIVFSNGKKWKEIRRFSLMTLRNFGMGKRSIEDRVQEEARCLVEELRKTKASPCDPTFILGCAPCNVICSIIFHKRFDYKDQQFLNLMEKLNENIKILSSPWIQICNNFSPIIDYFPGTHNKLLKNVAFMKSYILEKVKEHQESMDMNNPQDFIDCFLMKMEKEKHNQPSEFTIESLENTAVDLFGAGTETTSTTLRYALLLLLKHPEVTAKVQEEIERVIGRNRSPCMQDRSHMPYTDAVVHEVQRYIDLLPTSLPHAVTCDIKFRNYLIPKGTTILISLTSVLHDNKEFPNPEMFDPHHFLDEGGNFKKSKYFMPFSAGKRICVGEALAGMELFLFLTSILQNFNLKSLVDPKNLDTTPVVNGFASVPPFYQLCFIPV
E-sel TNF inh: E-selectin induction blockers in HUVEC – imaging, immunofluorescence, high content, primary screen | HUVEC TNFa-induced E-selectin immunofluorescence | inhibition, % at 2 µM | 120,000 tested, 0.71% active;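 active = inhibition above the batch mean plus 3 SD, and confirmed as a hit on visual image review, cut at about 43% in these data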;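 note: 0% = TNF-stimulated DMSO wells and 100% = unstimulated control wells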
CYP2C9 act: human CYP2C9 activators, primary screen, biochemical, luminescence | 96,000 tested, 1.4% active | recombinant CYP2C9, luciferin-H conversion; stronger effect = higher value; factor 1 = untreated enzyme, 0 = blocked | activation factor at 5 µM;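 active = activation factor of 2 or more for CYP2C9 at a 5 µM dose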;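 note: 0 = sulfaphenazole-blocked wells and 1 = vehicle-only wells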
cytoskel mod: modifiers of F-actin cytoskeleton organization, primary screen, imaging, HUVEC, phalloidin staining, high-content imaging. inhibition, % at 2 µM. HUVEC TNFa F-actin phalloidin imaging. 91,000 tested, 0.18% active;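 active = inhibition above the batch mean plus 3 SD and confirmed as a hit by visual image inspection, cut at about 30% in these data, passing the limit was not always enough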
* marks the source's active call; other numbers are inactive results.

What do the screens show for `CSCCC(NC(C)=O)C(=O)Oc1ccc2c3c(c(=O)oc2c1)CCCC3` (configuration not stated)?
CYP2C19 activ: 0.8; CYP2C19 inh: 15.0; CYP2C9 inh: -180.9; E-sel TNF inh: -14.1; CYP2C9 act: 2.8*

What do the screens show for `Cc1cccc(C)c1NC(=O)CSCC(=O)c1ccc(O)c(O)c1`?
CYP2C19 activ: 1; CYP2C19 inh: -4.3; CYP2C9 inh: -22.6; CYP2C9 act: 1.2; cytoskel mod: 10.4

How did O=C(c1ccccc1CCc1ccccc1)N1CCN(c2ccccn2)CC1 do in these assays?
CYP2C19 activ: 0.1; CYP2C19 inh: 90.8*; CYP2C9 inh: 94.6*; E-sel TNF inh: -7.8; CYP2C9 act: 0.1; cytoskel mod: 0.0

What do the screens show for `CC12CC(NC(=O)N1c1cccc(C(=O)N3CCN(c4ccccc4F)CC3)c1)c1ccccc1O2` (configuration not stated)?
CYP2C19 activ: 0.6; CYP2C19 inh: 43.9; CYP2C9 inh: 79.2*; E-sel TNF inh: -0.2; CYP2C9 act: 0.2; cytoskel mod: -3.1

What do the screens show for `CCCC1CC(=O)OC1(C)C(=O)CSc1n[nH]c(-c2ccccc2)n1` (configuration not stated)?
CYP2C19 activ: 0.7; CYP2C19 inh: 33.6; CYP2C9 inh: 4.5; E-sel TNF inh: 14.7; CYP2C9 act: 1; cytoskel mod: -4.8

How did Nc1nc(SCC(=O)NCCC(c2ccccc2)c2ccccc2)n[nH]1 do in these assays?
CYP2C19 activ: 0; CYP2C19 inh: 95.6*; CYP2C9 inh: 70.8*; E-sel TNF inh: 3.0; CYP2C9 act: 0.3; cytoskel mod: 2.5

What do the screens show for `C#CCOCCOCCOCCNc1nc(N2CCN(C(=O)[C@H]([C@@H](C)CC)n3cc(CCCN=C(N)N)nn3)CC2)nc(N2CCN(C(=O)[C@H](Cc3ccc(O)cc3)n3cc(CCO)nn3)CC2)n1`?
E-sel TNF inh: -4.8

What do the screens show for `Cc1cccc(CCNS(=O)(=O)c2cnc[nH]2)c1`?
CYP2C19 activ: 0.4; CYP2C19 inh: 60.6*; CYP2C9 inh: 92.0*; E-sel TNF inh: -59.8; CYP2C9 act: 0.1

Results for Cc1ccccc1CS(=O)(=O)c1nnc([C@H](Cc2ccccc2)NC(=O)OC(C)(C)C)o1 ?
CYP2C19 activ: 0.7; CYP2C19 inh: 27.8; CYP2C9 inh: 66.2*; E-sel TNF inh: 19.0; CYP2C9 act: 0.3; cytoskel mod: 20.3

How did CCCc1cc(-c2nc(N)ncc2-c2ccc3c(c2)OCCCO3)c(O)cc1OC do in these assays?
CYP2C19 activ: 0.6; CYP2C19 inh: 42.3; CYP2C9 inh: 68.3*; E-sel TNF inh: -15.1; CYP2C9 act: 0.3; cytoskel mod: 6.7

What do the screens show for `NC(=O)CN1CCN(C(=O)NC2CCCCC2)CC1`?
CYP2C19 activ: 1.2; CYP2C19 inh: -15.2; CYP2C9 inh: -17.4; E-sel TNF inh: -4.9; CYP2C9 act: 1.2; cytoskel mod: -3.3

What do the screens show for `CCc1nc(SCc2cccnc2)[nH]c(=O)c1C`?
CYP2C19 activ: 0.6; CYP2C19 inh: 41.8; CYP2C9 inh: 82.0*; E-sel TNF inh: -18.8; CYP2C9 act: 0.2

Results for COC(=O)c1ccc(OS(=O)(=O)c2ccc(NC(C)=O)cc2)cc1 ?
E-sel TNF inh: 2.1

What do the screens show for `COc1ccc(CNc2nc(-c3cccnc3)nn2C(=O)c2cccs2)cc1`?
E-sel TNF inh: -19.9

Results for Cc1ccc(NC2=NCC(=O)N2Cc2ccccc2)c(C)c1 ?
E-sel TNF inh: -6.0; cytoskel mod: 16.4

What do the screens show for `CCN(CC)S(=O)(=O)c1ccc(C(=O)OCn2nnc3ccccc3c2=O)cc1`?
CYP2C19 activ: 0.8; CYP2C19 inh: 19.9; CYP2C9 inh: 77.5*; E-sel TNF inh: -7.9; CYP2C9 act: 0.2; cytoskel mod: -2.5

How did O=C(NC1=NCCS1)C1COc2ccccc2O1 (configuration not stated) do in these assays?
CYP2C19 activ: 0.9; CYP2C19 inh: 7.6; CYP2C9 inh: 23.0; CYP2C9 act: 0.8; cytoskel mod: -25.3

What do the screens show for `O=C(CCN1C(=O)COc2ccccc21)NCCN1CCOCC1`?
CYP2C19 activ: 1; CYP2C19 inh: 1.4; CYP2C9 inh: 4.8; E-sel TNF inh: 12.1; CYP2C9 act: 1; cytoskel mod: 20.4

How did O=C(CCC(=O)c1ccccc1)Nc1cccnc1 do in these assays?
CYP2C19 activ: 0.6; CYP2C19 inh: 43.1; CYP2C9 inh: 46.1; E-sel TNF inh: 9.7; CYP2C9 act: 0.5; cytoskel mod: 5.0

How did Cc1c[n+]([O-])n(-c2ccc(C(=O)O)cc2)n1 do in these assays?
CYP2C19 activ: 1; CYP2C19 inh: -4.4; CYP2C9 inh: 13.0; E-sel TNF inh: -12.0; CYP2C9 act: 0.9

What do the screens show for `Cc1ccc(S(=O)(=O)NCCn2c(C)cc3ccccc32)cc1`?
CYP2C19 activ: 0.3; CYP2C19 inh: 66.7*; CYP2C9 inh: 68.4*; E-sel TNF inh: 7.3; CYP2C9 act: 0.3

How did CCN(CC)CCn1c(OC)cc(=O)[nH]c1=O do in these assays?
CYP2C19 activ: 1.1; CYP2C19 inh: -8.6; CYP2C9 inh: -14.9; E-sel TNF inh: -10.8; CYP2C9 act: 1.1; cytoskel mod: 9.3

Results for Cc1nnc(SCc2ccccc2)nc1/C=C/NOCc1ccc(Cl)cc1Cl ?
CYP2C19 activ: 0.2; CYP2C19 inh: 79.0*; CYP2C9 inh: 88.3*; E-sel TNF inh: 1.5; CYP2C9 act: 0.1

Results for CC(C)CNC(=O)c1ccccc1NC(=O)CSCc1ccccc1 ?
CYP2C19 activ: 0.9; CYP2C19 inh: 7.9; CYP2C9 inh: 38.7; E-sel TNF inh: 3.5; CYP2C9 act: 0.6

What do the screens show for `COc1ccccc1-c1nc(-c2ccccc2)[nH]c(=O)c1C#N`?
E-sel TNF inh: 1.2

What do the screens show for `O=S(=O)(NCc1csc(-c2cccnc2)n1)c1ccc(Cl)s1`?
CYP2C19 activ: 0.2; CYP2C19 inh: 75.9*; CYP2C9 inh: 62.4*; CYP2C9 act: 0.4; cytoskel mod: -15.3

How did CN1CCN(CC(=O)Nc2nc(-c3ccccc3)cs2)CC1 do in these assays?
CYP2C19 activ: 0.9; CYP2C19 inh: 7.3; CYP2C9 inh: -3.7; CYP2C9 act: 1; cytoskel mod: -22.4

What do the screens show for `CC(C)C(OC(=O)c1cccs1)C(=O)NCc1ccco1` (configuration not stated)?
CYP2C19 activ: 0.4; CYP2C19 inh: 59.8*; CYP2C9 inh: 41.9; E-sel TNF inh: -8.8; CYP2C9 act: 0.6; cytoskel mod: -20.7
